About 83,000 compounds went through this panel and 20% of them were active in at least one assay; those are over-represented in the sample as a whole.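 Activity criterion: percent growth below 10, measured after cells in 96-well plates were exposed to a single compound concentration for 48 hours.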 The source made the active and inactive calls.

The experiment deals with TK-10 renal. Nature of the experiment: NCI-60 one-dose screen, 48 h (100 = growth as untreated, 0 = no growth, -100 = all killed). The settings on record: 10 µM unless noted.
As to `O=C(O)c1nn(-c2ccc(Cl)cc2)nc1N1CCCC1`, the growth is 133% (inactive).
Consider `COCCNC(=O)Cc1cc(-c2ccc(Cl)cc2)n(-c2ccccc2)c1C`, for which the growth was 95.3% (inactive).
Consider `O=C(Nc1ccc(Oc2cccc(F)c2)c(Cl)c1)c1cnccn1`, for which the growth is 59.5% (inactive).
As to `CC(=O)[C@H]1CC[C@]2(C)[C@@H]1CC[C@@H]1[C@@]3(C)C/C(=C/c4cccnc4)C(=O)C(C)(C)[C@@H]3CC[C@]12C`, the growth is 162% (inactive).
The value for `C=C(C)Cn1c(SCC(=O)c2cccs2)nc2sc3c(c2c1=O)CCCC3` was 87.5% (inactive).
As for `Cc1ccc(C(=O)Nc2ccc(CN3CCN(C)CC3)c(C(F)(F)F)c2)cc1C#Cc1cnc(N)c2ccccc12`, the growth was 29.9% (inactive).
As for `COc1cc(C2CC(c3cccc(Nc4ccncc4)c3)=Nc3c(N)ncnc3N2)cc(OC)c1OC` (stereo not given), the growth was 110% (inactive).
Take `CO[C@]12C=C/C(=C(/C(=O)OCc3cccnc3)C(=O)CCCCCCCC[C@]3(OC)C=C/C(=C(/C(=O)OCc4cccnc4)C(=O)CCCCCCCC1)O3)O2`: the growth was -13.8% (active).
The value for `CCOC(=O)CSc1nc2sc3c(c2c(=O)n1-c1ccccc1)CCCCC3` was 102% (inactive); that for `CN1CCN(Cc2ccc(NC(=O)c3cncc(C#Cc4cnc(N)c5ccc(C#N)cc45)c3)cc2C(F)(F)F)CC1` was -2.47% (active); that for `CCOC(=O)C1=C(c2ccccc2)N=C2SC=C(c3cccc([N+](=O)[O-])c3)N2C1c1ccc(O)cc1` (stereo not given) was 104% (inactive).
The value for `CCn1c2ccccc2c2cc(C(O)c3cccc4ncccc34)ccc21` (stereo not given) was 54.7% (inactive); that for `Cc1c(Cl)cccc1NC(=O)c1sc2nc3c(cc2c1N)CCCC3` was 62.2% (inactive); that for `O=C(/C=C/c1ccco1)Nc1ncc(Cc2ccc(F)cc2)s1` was 62.3% (inactive).
Regarding `COc1nc2ccccc2cc1/C=[N+](\[O-])c1ccccc1`, the growth is 79.6% (inactive).
The value for `COc1ccc(-c2ccc(-c3ccc(C(=N)N)o3)o2)cc1` was 61.9% (inactive).
The same measure for `C=C(C[n+]1ccccc1)[C@@H]1CC[C@]2(C(=O)OC)CC[C@]3(C)[C@H](CC[C@@H]4[C@@]5(C)CCC(=O)C(C)(C)[C@@H]5CC[C@]43C)[C@@H]12`: 102% (inactive); for `COc1cccc(C(=O)Nc2cccc(NC(=O)c3ccccn3)c2)c1`: 96.6% (inactive); for `N#CC1=C(N)Oc2c(ccc3cccnc23)C1c1ccccc1` (stereo not given): 73% (inactive).
As to `COc1ccc(C2=NN(C=O)C(c3ccc(Oc4nc5c(c(=O)n(C)c(=O)n5C)n4C)c(OC)c3)C2)cc1` (stereo not given), the growth was 104% (inactive).
`CCCS(=O)(=O)Nc1cccc(Nc2ncnc3cc(NC(=O)CCl)ccc23)c1Cl`: the growth is -36.4% (active).
As to `Cn1cc(-c2csc(-c3cn(C)c4ccc(F)cc34)n2)c2cnccc21`, the growth is -20.2% (active).
The same measure for `C=C(C)[C@@H]1CC[C@]2(C(=O)NC(C)=O)CC[C@]3(C)[C@H](CC[C@@H]4[C@@]5(C)CCCNC(C)(C)[C@@H]5CC[C@]43C)[C@@H]12`: 10.6% (inactive); for `COc1cccc(CNc2nnc(C)c(C)n2)c1O`: 108% (inactive); for `O=C(/C=C/c1ccc(Cl)cc1)c1ccc(-n2cc(CN3CCN(c4cc5c(cc4F)c(=O)c(C(=O)O)cn5C4CC4)CC3)nn2)cc1`: 92.4% (inactive).
As for `COc1cccc2cc(N(C)c3nc(C)nc4c3CCC4)ccc12`, the growth is 58% (inactive).
Take `O=C(O)CCCN1C(=O)CSC1=S`: the growth is 131% (inactive).
In the case of `Cc1c2cnccc2c(C)c2c1c1cc(C(=O)O)ccc1n2C`, the growth was -7.59% (active).
For the compound `C=C1C(=O)O[C@H]2[C@H]1CC/C(CNC(=O)/C=C/c1cc(OC)c(OC)c(OC)c1)=C\CC[C@@]1(C)O[C@@H]21`, the growth is -86.5% (active).
For `Cc1nc2ccccc2c(/C=C/c2ccc(Br)cc2)c1C(=O)/C=C/c1ccccc1`, the growth was 21.2% (inactive).
Consider `CC(=O)O[C@H]1C[C@@]2(C)[C@@H](C[C@@H](O)[C@H]3[C@@]4(C)CC[C@H](N5CCCC5)[C@@H](C)[C@@H]4CC[C@@]32C)/C1=C(\CCC=C(C)C)C(=O)O`, for which the growth is 95.1% (inactive).
On to `O=C(O)c1cc2ccccc2s1`, for which the growth is 123% (inactive).
The value for `CC(=O)OCCOc1cc(Cl)c(Cl)cc1Cl` was 106% (inactive).
In the case of `CCN1CCN(c2nc(NNC(=O)c3ccc(OC)cc3)nc(N3CCN(C(c4ccccc4)c4ccccc4)CC3)n2)CC1`, the growth was 49.5% (inactive).
The same measure for `Cc1cc(=O)oc2cc(Oc3nc(-c4ccccc4)cn4c(-c5ccccc5)cnc34)ccc12`: 80.5% (inactive); for `CN(Cc1ccccc1)c1nc(Cl)c(C2CC(c3ccc(Cl)cc3)=NN2c2cc(Cl)cc(Cl)c2)s1` (stereo not given): 117% (inactive).
Take `COC(=O)c1c(C)nc(C)c2c1C(=O)C(Br)=C(NCCCCO)C2=O`: the growth was 119% (inactive).
In the case of `COc1cc(/C=C/c2cc(/C=C/c3ccc(O)c(OC)c3)n(C(=O)Nc3ccc(C)cc3C)n2)ccc1O`, the growth was 15.9% (inactive).
On to `Cc1cc2nc(C(Cl)Cl)nc(-c3ccccc3)n2n1`, for which the growth is 59.2% (inactive).
`CN1C(=O)N(C)C2C1NN=c1s/c(=C\c3ccccc3F)c(=O)n12` (stereo not given): the growth was 63.1% (inactive).

The values are drawn from PubChem BioAssay (NCI).
